Here are results for 39 compounds from the supplement of paper PMC4894684.

Structures can show the parent of a compound that is named as a salt. ± gives the standard deviation of the averaged measurements.

This experiment concerns Toxoplasma gondii RH (in HFF). Kind of experiment: parasite growth relative to the screen mean (all compounds = 100%); higher = less inhibition of parasite growth. To be noted: 5 µM; 72 h; oxygen 21 %. The procedure, abridged:
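RH β-Gal–GFP Toxoplasma at MOI 1:5 was used to infect confluent human foreskin fibroblasts in 96-well plates within 2 h of pin-transferring compounds to 5 µM final. After 72 h at 21% O2, parasite number was determined by CPRG β-Gal assay against standard curves on the same plate. Growth is relative to the screen mean and averaged over two screens, with all compounds = 100%.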
Turning to `CCOC(=O)C1=C(N)Oc2ccc(Br)cc2C1C(C#N)C(=O)OCC` (centres undefined), the parasite growth was determined as 135 ± 2.5%. Compound `CNC(=O)[C@H]1O[C@@H](n2cnc3c(NCc4cccc(I)c4)nc(Cl)nc32)[C@H](O)[C@@H]1O` yielded a parasite growth of 120 ± 28%. `CN1CC(=O)N=C1NC(=O)Nc1cccc(Cl)c1` [Fenobam]: the parasite growth is 134 ± 5.3%.

Take `COc1cc([C@@H]2c3cc4c(cc3[C@@H](O[C@@H]3O[C@@H]5CO[C@@H](C)O[C@H]5[C@H](O)[C@H]3O)[C@H]3COC(=O)[C@H]23)OCO4)cc(OC)c1O` [Etoposide]: the parasite growth worked out at 77.2 ± 18%.

As to `CN1CCC(=C2c3ccccc3CC(=O)c3sccc32)CC1` [Ketotifen fumarate], the parasite growth stood at 54.3 ± 14%. As for `C1CCC(N=C(NC23CC4CC(CC(C4)C2)C3)N2CCOCC2)CC1`, the figure is 100 ± 31%; as for `N[C@@H]1CCN(O)C1=O`, 97.4 ± 22%. In the case of `O=C(COc1cccc2c(=O)[nH]ccc12)c1ccccc1` it was 92.69 ± 0.78%. Compound `CN1CCN(C2=Cc3ccccc3Oc3ccc(Cl)cc32)CC1` registered a parasite growth of 31.7 ± 7.6%. For `CC(C)C[C@H](NC(=O)[C@@H](O)[C@H](N)Cc1ccccc1)C(=O)O` [Bestatin], the parasite growth turned out to be 136 ± 6.9%. As for `Nc1ccc(-c2nc3ccc(-c4nc5ccc(N)cc5[nH]4)cc3[nH]2)cc1`, the figure is 89.6 ± 5.3%. Turning to `O=C1C(SCCO)=C(SCCO)C(=O)c2ccccc21`, the parasite growth turned out to be 180 ± 14%. In the case of `Cc1ccc(OCC(O)C(C)NC(C)C)c2c1CCC2` (centres undefined) [ICI-118,551 hydrochloride] it was 92.9 ± 14%; in that of `CSc1nc(NC2CCCC2)c([N+](=O)[O-])c(NC2CCCC2)n1`, 35.6 ± 32%. In the case of `C[C@@H](NCc1cc(Br)cc2[nH]c(=O)c(=O)[nH]c12)P(=O)(O)O`, the parasite growth came to 109 ± 3.7%. As for `CCCOc1ccccc1-c1nc2[nH]nnc2c(=O)[nH]1` [Zaprinast], the parasite growth was found to be 98.3 ± 14%. As for `C=C1C(=O)O[C@H]2[C@H]1CC/C(C)=C/CC[C@@]1(C)O[C@@H]21` [Parthenolide], the parasite growth was determined as 87.7 ± 4.2%. In the case of `O=C(c1ccc(F)cc1)C1CCN(CCCCc2ccccc2)CC1` [4-(4-Fluorobenzoyl)-1-(4-phenylbutyl)-piperidine oxalate] it was 110 ± 7.6%; in that of `CC(C)(Sc1ccc(CCN(CCCCC2CCCCC2)C(=O)NC2CCCCC2)cc1)C(=O)O`, 87.9 ± 17%.

As to `CCO/C(O)=C1\C(C)=NC(c2ccccc2)=C(C(=O)OCc2ccc([N+](=O)[O-])cc2)C1C#Cc1ccccc1` (centres undefined), the parasite growth is 67.4 ± 16%.

The compound `CN(C)CCCSC(=N)N` [Dimaprit dihydrochloride] yielded a parasite growth of 73.36 ± 0.62%. Compound `CCCn1c(=O)c(C)cn2nc(N)nc12` returned a parasite growth of 145 ± 2.1%. In the case of `Cc1nc2sccn2c(=O)c1CCN1CCC(=C(c2ccccc2)c2ccc(F)cc2)CC1` it was 106 ± 24%; in that of `COCCNC(=O)COc1ccc(OCCNC[C@H](O)COc2ccccc2)cc1` [ZD 7114 hydrochloride], 123 ± 7%; in that of `O=[N+]([O-])c1cccc2cn[nH]c12` [7-Nitroindazole], 124.7 ± 0.72%. As for `CCCn1c(=O)c2[nH]c(-c3ccccc3)nc2n(CCC)c1=O` [1,3-Dipropyl-8-phenylxanthine], the figure is 47 ± 7.9%; as for `Fc1ccc(-c2nc3n(c2-c2ccncc2)CCS3)cc1`, < 0%; as for `CCOC(=O)C1=C[C@]2(CC)CCCN3CCc4c(n1c1ccccc41)[C@@H]32` [Vinpocetine], 121 ± 10%. `NC(=O)N/N=C/c1ccc(Oc2ccc(F)cc2)cc1` had a parasite growth of 145 ± 19%. On to `COc1ccccc1N1CCN(CCN2C(=O)c3ccccc3C(C)(C)C2=O)CC1` [ARC 239 dihydrochloride], for which the parasite growth was 108 ± 47%. As for `N#C/C(=C\c1ccc(O)c(O)c1)C(=O)OCCc1cccs1`, the figure is 132 ± 15%; as for `CC(=O)N[C@@H](Cc1c[nH]c2ccccc12)C(=O)OCc1cc(C(F)(F)F)cc(C(F)(F)F)c1`, 108 ± 52%. With `CC[N+](CC)(CC)CCOc1ccc(/C=C/c2ccccc2)cc1`, the parasite growth came to 99.2 ± 19%.

In turn, `CC1=C(CC(=O)O)c2cc(F)ccc2/C1=C\c1ccc([S+](C)[O-])cc1` (centres undefined) [Sulindac] returned a parasite growth of 183 ± 34%. In the case of `Cc1ccc(NC(=O)C(C)C)cc1C1CCN(Cc2ccc(Oc3ccc(F)c(F)c3)cc2)CC1`, the parasite growth is < 0%. On to `Cc1ccc(CC2(O)CCN(CCOc3ccc(O)cc3)CC2)cc1`, for which the parasite growth was determined as 111 ± 35%. In turn, `CC[C@H](C)C(=O)O[C@H]1C[C@@H](C)C=C2C=C[C@H](C)[C@H](CC[C@@H]3C[C@@H](O)CC(=O)O3)[C@H]21` [Lovastatin] yielded a parasite growth of 128 ± 17%. Take `NC(=O)N1c2ccccc2CC(O)c2ccccc21` (centres undefined) [Licarbazepine]: the parasite growth stood at 122 ± 9.9%.

The compound `CCn1c(=O)n(C2=C(CO)CN(CC3CCCCCCC3)CC2)c2ccccc21` showed a parasite growth of 174 ± 19%.
